Screening data (PubChem)
This is a sample that favours compounds with a hit; in the whole collection about 21% have one here.
CYP2C9 activ = CYP2C9 (human) activation; recombinant CYP2C9, luciferin-H conversion, luminescence; active compounds read high; factor 1 = untreated enzyme, 0 = blocked; 96,000 tested, 1.4% active; activation factor at 5 µM;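 active = activation factor of 2 or more for CYP2C9 at a 5 µM dose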
CYP2C9 inh = human CYP2C9 inhibition. P11712. CYP2C9 Supersomes, luciferin-H conversion, luminescence. 96,000 tested, 20% active. inhibition, % at 5 µM;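 active = blocking of liver enzyme CYP2C9 beyond about 50% at 5 µM, limit read from the data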
CYP2C19 inhib = blocks human cytochrome P450 2C19; CYP2C19 Supersomes, luciferin-H EGE luminescence, 30 min; inhibition, % at 5 µM; 96,000 tested, 21% active; AID 778;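 active = CYP2C19 inhibition above a set limit at 5 µM in the primary screen, cut at about 50% in these data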
Target sequence (P33261 whole entry, looked up): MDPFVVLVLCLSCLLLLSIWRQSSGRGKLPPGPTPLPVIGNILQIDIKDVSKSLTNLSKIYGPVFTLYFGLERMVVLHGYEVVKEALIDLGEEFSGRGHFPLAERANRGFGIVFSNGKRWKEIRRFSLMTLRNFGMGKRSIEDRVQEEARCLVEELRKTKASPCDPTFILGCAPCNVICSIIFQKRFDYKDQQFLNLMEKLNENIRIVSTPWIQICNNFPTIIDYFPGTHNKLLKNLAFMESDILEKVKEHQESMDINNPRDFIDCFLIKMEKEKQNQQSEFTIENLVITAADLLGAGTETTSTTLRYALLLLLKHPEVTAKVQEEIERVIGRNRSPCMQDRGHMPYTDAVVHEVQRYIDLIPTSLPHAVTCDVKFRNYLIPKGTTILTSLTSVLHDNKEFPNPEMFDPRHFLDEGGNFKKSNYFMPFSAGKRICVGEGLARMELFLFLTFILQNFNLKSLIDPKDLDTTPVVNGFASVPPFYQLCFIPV
MRP resist rev = reverses drug resistance mediated by MRP. 85,000 tested, 0.04% active. differential viability (reversal), % at 10 µM. H69AR cells + 2 uM doxorubicin, CellTiter-Glo, 72 h;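 active = viability drop by adding the cancer drug above about 55%, with treated viability meeting a 40% cutoff, limit read from the data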;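 note: larger differential means the compound sensitizes cells more to doxorubicin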
CYP2C19 activ = activators of human cytochrome P450 2C19; P33261; recombinant CYP2C19, luciferin-H EGE luminescence; active compounds read high; 0 = fully inhibited enzyme, 1 = untreated enzyme; activation factor at 5 µM; 96,000 tested, under 10 active;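 active = activation factor of at least 2 at 5 µM in the primary screen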
MRP-1 activ = activates MRP-1; H69AR cells + doxorubicin, viability rescue, CellTiter-Glo; AID 799; viability increase, % at 10 µM; 140,000 tested, 0.61% active;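 active = viability gain under doxorubicin at or above a set limit, the compound median plus 3 SD, cut at about 4.7% in these data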;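 note: MRP-1 overexpressing cells given doxorubicin 25 µM after compound pretreatment; 18-22 h compound pretreatment then 72 h with doxorubicin before readout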
Large screens that a line does not name were inactive.

COc1ccc(C)cc1S(=O)(=O)N1CCC(C(=O)NCCC2=CCCCC2)CC1	CYP2C9 activ 3.1
CC1=CC(C)C2(CO)COC(c3ccccc3O)C1C2C (stereo unspecified)	CYP2C9 inh 64, CYP2C19 inhib 90
COc1ccc(CCNC(=O)C2CCN(S(=O)(=O)c3cnc[nH]3)CC2)cc1OC	CYP2C9 inh 73
Cc1cc(F)ccc1S(=O)(=O)Nc1ccccc1C(=O)Nc1ncn[nH]1	CYP2C19 inhib 94
CC(C)NC(=O)c1onc(CSc2cccc(Cl)c2)c1C(=O)O	CYP2C9 inh 64.4 (no result: MRP resist rev)
O=C(COC(=O)c1ccccc1Nc1ccccc1)c1ccccc1	CYP2C9 inh 57 (no result: MRP resist rev)
Cc1ccc(NS(=O)(=O)N(C)C)cc1	none (no result: CYP2C9 activ, CYP2C9 inh, CYP2C19 inhib, CYP2C19 activ)
CC(C)C(=O)NC(c1ccco1)c1c(O)ccc2ccccc12 (stereo unspecified)	CYP2C9 inh 66 (no result: MRP resist rev)
CCOC(=O)C1=C(CSc2nc(C)ccc2C#N)OC(N)=C(C#N)C1c1cccc(OC)c1OC (stereo unspecified)	CYP2C9 inh 97, CYP2C19 inhib 97
c1ccc(-n2nnnc2-c2cnc(-c3cccnc3)nc2-c2cccs2)cc1	none (no result: CYP2C9 activ, CYP2C9 inh, CYP2C19 inhib, CYP2C19 activ)
COc1ccc(CNC(=O)c2ccc(NS(=O)(=O)c3c(C)noc3C)cc2)cc1	CYP2C9 inh 58 (no result: MRP resist rev)
O=C(COC(=O)CCc1nc2ccccc2s1)Nc1cccc(S(=O)(=O)N2CCOCC2)c1	CYP2C9 activ 2.1
COCCNC(=O)CN(C(=O)CCC(=O)Nc1nccs1)c1ccccc1OC	none
CCOc1ccc(N(CC(=O)NCC2CCCO2)C(=O)CCC(=O)Nc2ccccn2)cc1 (stereo unspecified)	none (no result: CYP2C9 activ, CYP2C9 inh, CYP2C19 inhib, CYP2C19 activ)
CCOC(=O)CSc1nnc(CSc2nc3sc4c(c3c(=O)[nH]2)CCC4)n1-c1ccccc1	CYP2C9 inh 57
O=C(COC(=O)c1ccccc1F)c1ccc(-n2nncc2-c2ccco2)cc1	none
CC(=O)c1c(C)nc(-c2ccc(Cl)cc2)nc1N=CN(C)C	CYP2C9 inh 51
Cc1cc(C)c(C#N)c(Oc2ccc(O)cc2)n1	CYP2C9 inh 65
COc1ccc(S(=O)(=O)N2CCC(C(=O)NCCC3=CCCCC3)CC2)cc1C	none
CCNC(=S)N(CCc1c(C)[nH]c2ccccc12)Cc1cc(OC)c(OC)c(OC)c1	none (no result: CYP2C9 activ, CYP2C9 inh, CYP2C19 inhib, MRP resist rev, CYP2C19 activ)
COc1cc(C2/C(=C(\O)c3ccc4c(c3)CC(C)O4)C(=O)C(=O)N2CCCn2ccnc2)ccc1O (stereo unspecified)	none
Cc1ccc(C)c(NC(=S)NNC(=O)c2csc(C)c2C)c1	none (no result: CYP2C9 activ, CYP2C9 inh, CYP2C19 inhib, MRP resist rev, CYP2C19 activ)
CC1(c2ccccc2)CC(c2ccccc2)=Nc2nonc2N1 (stereo unspecified)	CYP2C9 inh 51.6, CYP2C19 inhib 94.1
CC1(C)CSC(=S)N1S(=O)(=O)c1ccccc1	CYP2C19 inhib 75
O=C(NC1CCCCC1)C1CCN(S(=O)(=O)N2CCOCC2)CC1	none
COc1ccc(CCNC(=O)c2[nH]c(C)c(C(C)=O)c2C)cc1	CYP2C9 inh 72.6, CYP2C19 inhib 50.2
CCCN1CCCc2cc(CN)ccc21	CYP2C9 inh 83.5, CYP2C19 inhib 90.2
CCOC(=O)c1cc2occc2n1CCCN1C(=O)c2ccccc2C1=O	CYP2C9 inh 87
COc1cc(C(=O)NCc2ccco2)c(Br)c(OC)c1OC	none (no result: MRP resist rev)
O=[N+]([O-])c1ccc(O)c(-c2nn[nH]n2)c1	CYP2C9 inh 83.1, CYP2C19 inhib 70.1 (no result: MRP resist rev)
Cc1cccc(C(=O)NC(NCc2ccco2)C(Cl)(Cl)Cl)c1 (stereo unspecified)	CYP2C9 inh 57.6 (no result: MRP resist rev)
CCCOC(=O)C1C2C=CC(C2)C1C(=O)OCC(=O)c1ccccc1 (stereo unspecified)	CYP2C9 inh 75, CYP2C19 inhib 91 (no result: MRP resist rev)
CSc1ncccc1C(=O)OCC(=O)NC(=O)NCCC(C)C	none
C/C(=N\NS(=O)(=O)c1ccc(C)cc1)c1ccc(C)s1	none
CN1CCN(c2cc3c(c4c2[nH]c2ccccc24)C(=O)CC(C)(C)C3)CC1	CYP2C9 inh 78.5, CYP2C19 inhib 60.7
COc1cc(C)c(C)cc1S(=O)(=O)N1CCCCC1c1cccnc1 (stereo unspecified)	CYP2C19 inhib 81
Cn1cc(Br)c(C(=O)NNC(=O)c2cccc(Br)c2)n1	none (no result: MRP resist rev)
CN(CC1COc2ccccc2O1)C(=S)Nc1ccccc1F (stereo unspecified)	none (no result: CYP2C9 activ, CYP2C9 inh, CYP2C19 inhib, MRP resist rev, CYP2C19 activ)
Cc1ccc(-c2cc(C(=O)N3CCOCC3)c3ccccc3n2)cc1	CYP2C19 inhib 69.6
Cc1c(-c2ccccc2)nc2ccccc2c1C(=O)OCC(=O)Nc1ncc(C(F)(F)F)cc1Cl	none (no result: CYP2C9 activ, CYP2C9 inh, CYP2C19 inhib, MRP resist rev, CYP2C19 activ)
Cc1cc(S(=O)(=O)N2CCCC2C(=O)N2CCOCC2)c(C)cc1Cl (stereo unspecified)	CYP2C9 activ 3, CYP2C19 inhib 63
CC(C)(C)n1nnnc1C(c1ccc(Cl)cc1)N1CCCc2ccccc21 (stereo unspecified)	CYP2C9 inh 76, CYP2C19 inhib 84
